# Data published in PubChem BioAssay AID1159606 (Sanford-Burnham Center for Chemical Genomics, 2016).
# The campaign covered roughly 360,000 compounds. About 7,300 (2%) were called active. Rule as the data show it: active = inhibition above about 50%; inactive = the rest. The sample as a whole holds a higher share of actives than the screen did.
# Assay: inhibitors of TWEAK-Fn14 signaling, primary screen, luciferase reporter cells, uHTS (AID 1159606)
# Conditions: TWEAK-stimulated Fn14 reporter cells, luciferase luminescence, 8 h; at 10 µM; hits give high values
row,Structure (SMILES),inhibition
1,O=C(NCCc1ccccn1)c1ccc(COc2ccccc2)o1,-2.18% (inactive)
2,OC(c1ccccc1)c1nc(-c2cnc3ccccc3c2)cs1 (stereo not drawn),12.8% (inactive)
3,CC(C)(C)c1cc(NC(=O)NN2CCOCC2)nn1-c1c(Cl)cc(Cl)cc1Cl,4.79% (inactive)
4,COC(=O)c1[nH]c2ccc(Br)cc2c1NC(=O)Oc1ccccc1,5.94% (inactive)
5,CSc1ccccc1NC(=O)Cc1ccc(Br)cc1,4.45% (inactive)
6,O=C(OCc1nnc(-c2ccccc2)o1)c1cc(=O)[nH]c2ccccc12,-0.55% (inactive)
7,CCCCNC(=O)OC1CC2CC1[C@H]1CCCCN1C2=O (stereo partly drawn),7.93% (inactive)
8,Cc1ccc(-n2c(SCC(=O)NCc3ccc4c(c3)OCO4)nnc2-c2cccnc2)c(C)c1,-9.21% (inactive)
9,COc1ccc(-c2c(C)cc3oc(=O)cc(-c4ccccc4)c3c2C)cc1OC,-10.1% (inactive)
10,CCOc1ncccc1C(=O)Nc1ccc(S(=O)(=O)Nc2nc(C)cc(C)n2)cc1,-19.9% (inactive)
11,CC(C)n1cnc2c(Nc3cccc(Cl)c3)nc(N(CCO)CCCO)nc21,54.7% (active)
12,Cc1nc(-c2ccc(NC(=O)c3cccs3)cc2)cs1,69% (active)
13,COc1ccccc1C(=O)NC(=S)NC12CC3CC(CC(C3)C1)C2,0.54% (inactive)
14,CC1(C(=O)NS(=O)(=O)c2ccc(C#N)cc2)CCN1C(=O)c1ccc(C2CCCCC2)cc1 (stereo not drawn),24.4% (inactive)
15,Cc1noc(/C=C/c2ccco2)c1S(=O)(=O)N1CCC(C(=O)Nc2ccc(Cl)cn2)CC1,51% (active)
16,C=CCn1c(CNS(=O)(=O)c2ccc(Br)cc2)nnc1SC,8.19% (inactive)
17,Cc1cc(C)nc(Nc2n[nH]c(-c3ccccc3N)n2)n1,53.5% (active)
18,Cc1cccc(/C(N)=N/OC(=O)c2ccccc2Cl)c1,31.2% (inactive)
19,Cc1nn(Cc2ccc(Cl)c(Cl)c2)c(C)c1NC(=O)c1cc(C2CC2)on1,-9.69% (inactive)
20,COC1=CC(=O)OC(C)(c2ccccc2)C1 (stereo not drawn),20.1% (inactive)
21,Cc1onc(-c2ccccc2)c1-c1nnc(COC(=O)c2ccc(N(C)C)cc2)o1,54.4% (active)
22,CCCC(C)C(=O)Nc1ccc(NC(C)=O)cc1 (stereo not drawn),-11.6% (inactive)
23,CCCCc1c(-c2ccc(Br)cc2)ncn1CCc1ccccc1OC,38.9% (inactive)
24,Cn1c(N)c(C(=O)COC(=O)/C=C/c2ccc(OC(F)F)cc2)c(=O)n(C)c1=O,-0.1% (inactive)

row,Structure (SMILES),inhibition
1,O=C(NCCc1ccccc1)c1cccc(NC(=O)c2ccccc2)c1,-19.1% (inactive)
2,CC(=O)c1c(C)n(-c2ccc(C)cc2)c2ccc(O)cc12,15.6% (inactive)
3,Cc1ccc(N2C(=O)CN=C2Nc2nc(C)cc(C)n2)cc1,4.62% (inactive)
4,CCCCNc1c(-c2ccc(OC)c(Sc3ccc(OC)cc3)c2)nc2ccc(Cl)cn12,5.14% (inactive)
5,COc1cccc(CN(C)CC2CCCN(CCc3ccc(Cl)cc3)C2)c1OC (stereo not drawn),-2.09% (inactive)
6,COc1ccc(C(C)NC(=S)NC2CCCCC2)cc1OC (stereo not drawn),10.8% (inactive)
7,Oc1c(CN2CCOCC2)ccc(CN2CCOCC2)c1O,2.4% (inactive)
8,Cc1ccc(-c2csc(NC3OC(=O)c4ccccc43)n2)cc1 (stereo not drawn),85.8% (active)
9,COc1ccc(C2(C)NC(=O)N(CC(=O)c3ccc4c(c3)OCO4)C2=O)cc1 (stereo not drawn),-0.46% (inactive)
10,Cc1cnc(NC(=O)Cn2cnc3c2c(=O)n(C)c(=O)n3C)s1,6.18% (inactive)
11,CC(C)(C)c1ccc(Oc2ccc(N)cc2)cc1,99% (active)
12,CNc1cncc(-c2ccc(NS(C)(=O)=O)cc2)n1,34.6% (inactive)
13,CC1COc2ccccc2N1C(=O)c1ccc(F)cc1 (stereo not drawn),0.29% (inactive)
14,CN(C)c1nc(N)nc(CSc2nnnn2-c2cccc3ccccc23)n1,-0.11% (inactive)
15,O=C(Nc1cc(S(=O)(=O)N2CCOCC2)ccc1N1CCOCC1)c1c(F)cccc1Cl,-8.44% (inactive)
16,Cc1ccccc1OCC(=O)Nc1ccc(N2CCN(C(=O)C(C)C)CC2)c(Cl)c1,70.6% (active)
17,CCCCNC(=O)Cn1nc(C)c(S(=O)(=O)N2CCOCC2)c1C,10.8% (inactive)
18,CC(C)(C)C1C/C(=C/c2ccco2)C(=O)/C(=C/c2ccco2)C1 (stereo not drawn),9.75% (inactive)
19,O=C(c1ccc(F)cc1)N1CCC(n2nnc3ccccc32)CC1,-5.58% (inactive)
20,CCCCNC(=O)C[C@@H]1C[C@@]2(C(=O)OCC)CCC=C2N(Cc2ccco2)C1=O,11% (inactive)
21,CCC(C)Cn1c(O)cc2nn(-c3nc4ccccc4s3)c(=O)c-2c1C (stereo not drawn),61.6% (active)
22,Cc1cc(C)cc(C(=O)OCC(=O)NCCNC(=O)COC(=O)c2cc(C)cc(C)c2)c1,-2.52% (inactive)
23,O=C(C1CCC1)N1CCN(S(=O)(=O)c2ccc([N+](=O)[O-])cc2)CC1,4.46% (inactive)
24,CCOC(=O)C1=C(C)N=c2s/c(=C\C(=O)OC)c(=O)n2C1c1ccc(OC)cc1 (stereo not drawn),87.1% (active)

row,Structure (SMILES),inhibition
1,O=C(c1ccc(Oc2ccc(Cl)cc2)c([N+](=O)[O-])c1)N1CCCC1,-4.37% (inactive)
2,CCN(CC)C(=O)c1sc2nc(-c3ccccc3)ccc2c1N,69.9% (active)
3,CC[C@@H]1CC2=C(C(=O)OC(C)(C)O2)[C@@H](CC)O1,1.77% (inactive)
4,CC(C)(C)NC(=O)CN(C(=O)c1csnn1)c1ccccc1-c1ccccc1,-13.7% (inactive)
5,O=C(NC(Nc1nc2ccc([N+](=O)[O-])cc2s1)(C(F)(F)F)C(F)(F)F)c1ccccc1,57.6% (active)
6,O=[N+]([O-])c1ccc(S(=O)(=O)Nc2cccc(-c3ccc(N4CCCC4)nn3)c2)cc1,-10.7% (inactive)
7,CC(C)c1ccc2c(c1)c(SC(C)(C)C)c(CC(C)(C)C(=O)O)n2Cc1ccc(Cl)cc1,79.3% (active)
8,O=C(NCCc1ccccn1)c1cc(C(=O)C2CCCCC2)c[nH]1,4.9% (inactive)
9,Cc1ccc2nc(-c3ccco3)c(Cc3cccc(Cl)c3)n2c1,10.4% (inactive)
10,CC(=O)c1c(C)n(-c2ccc(N(C)C)cc2)c2ccc(OCC(N)=O)cc12,57.5% (active)
11,CCN1CCN(C(=O)CCN2C(=O)c3ccccc3C2=O)CC1,-7.32% (inactive)
12,O=C(CCNC(=O)Cn1ccc2ccccc2c1=O)NCCC1=CCCCC1,-2.43% (inactive)
13,CO/N=C(\N)c1ccc([N+](=O)[O-])cc1,0.74% (inactive)
14,COc1ccc(C(C#N)Nc2ccccc2C)cc1 (stereo not drawn),-0.99% (inactive)
15,CC(C)(C)OC(=O)NCCCCCC(=O)N/N=C/c1coc2ccccc2c1=O,-1.48% (inactive)
16,COc1cc(C(=O)OCC(=O)N(CC(C)C)C2CCS(=O)(=O)C2)ccc1OCC(C)C (stereo not drawn),-5.97% (inactive)
17,CC(C)NC(=O)c1ccccc1S(=O)c1ccccc1C#N (stereo not drawn),3.58% (inactive)
18,O=C(CCl)Nc1ccc(Sc2ccc(NC(=O)CCl)cc2)cc1,-24.1% (inactive)
19,CCCc1[nH]nc2c1C(c1ccc(Br)s1)C(C#N)=C(N)O2 (stereo not drawn),30.2% (inactive)
20,O=S1(=O)CC(N2CCN(CCO)CC2)CN1Cc1cn(Cc2cccc(Cl)c2)nn1 (stereo not drawn),13.2% (inactive)
21,Cc1cc(Cl)c2oc(C(=O)NC(C)c3ccncn3)c(C)c2c1 (stereo not drawn),-26.6% (inactive)
22,CCc1nc2cccnc2n1-c1ccc(C(=O)O)cc1,2.68% (inactive)
23,CC(=O)Nc1ccc(C=CC(=O)c2ccc([N+](=O)[O-])cc2)cc1,5.86% (inactive)
24,CCCc1c(-c2ccccc2F)ncn1Cc1ccccc1OC,2.25% (inactive)

row,Structure (SMILES),inhibition
1,CS(=O)(=O)Nc1cccc(-c2cn3ccccc3n2)c1,-6.02% (inactive)
2,CC(=O)Nc1cccc(-c2cc(NC(C)=O)c3ncc(-c4ccccc4)n3c2)c1,89.2% (active)
3,Cc1ccc(C(=O)CSc2ccccc2C(=O)O)cc1,53.3% (active)
4,CNC(=S)N/N=C/c1ccc(N2CCOCC2)s1,7.48% (inactive)
5,OCCC#Cc1ccc(N2C(c3ccsc3)=Cc3ccc(F)cc3C2c2c[nH]c3ccccc23)cc1 (stereo not drawn),11.2% (inactive)
6,COc1ccc(NC(=O)CC2C(=O)NC3CCCCC3N2C(=O)c2ccc(F)cc2)cc1 (stereo not drawn),3.34% (inactive)
7,CC(=O)N1Cc2cc(C(=O)NCc3cccc(F)c3)nc(-c3cccc(C4=CCCC4)c3)c2[C@H]1CCO,-25.9% (inactive)
8,CCOC(=O)/C(=N\Nc1ccccc1[N+](=O)[O-])c1csc(Nc2ccccc2)n1,8.54% (inactive)
9,CCCCCCCCN1C(=O)[C@H](CC(=O)NCC23CC4CC(CC(C4)C2)C3)C[C@@]2(C(=O)OC)CCCCC=C12,8.39% (inactive)
10,CCc1ccc2oc(-c3ccc(N)cc3)nc2c1,60.2% (active)
11,C=CCn1c(C)cc(C(=O)CN2C(=O)c3ccccc3C2=O)c1C,63.3% (active)
12,Cc1cccc(C(=O)Nc2nnc(S(=O)(=O)N3CCCCCC3)s2)c1,-46.1% (inactive)
13,CCC(C)NC(=O)c1ccccc1NC(=O)c1ccccc1N(C)S(C)(=O)=O (stereo not drawn),-11.3% (inactive)
14,CCN(c1ccccc1)S(=O)(=O)c1cc2c(cc1C)n(C)c(=O)c(=O)n2C,-4.66% (inactive)
15,CC(C)=CCCC1(C)C=Cc2c(ccc3c2[nH]c2cc(O)c(C)cc23)O1 (stereo not drawn),67% (active)
16,C[N+](C)(C)CCNC(=O)c1c[nH]c2ccccc12,-3.99% (inactive)
17,CC12CCC(=O)C=C1CCC1C2C(O)CC2(C)C1CCC2(O)C(O)CO (stereo not drawn),8.15% (inactive)
18,C=CCN(CC=C)S(=O)(=O)c1ccc(C(=O)Nc2nc3c(s2)CCc2ccccc2-3)cc1,-34.3% (inactive)
19,COc1ccc(S(=O)(=O)N2CN(CCc3ccc(OC)c(OC)c3)c3nc4ccccc4nc32)cc1,14% (inactive)
20,O=C(COc1ccc(-n2cnnn2)cc1)Nc1ccccc1Cl,-14.3% (inactive)
21,Cc1ccc(NC(=O)CC2S/C(=N/N=C3\CCCc4ccccc43)NC2=O)cc1 (stereo not drawn),11.1% (inactive)
